Sampled rows, rich in hits. Any-hit rate of the full collection: about 3.3%.
Tb PYK inh = T. brucei pyruvate kinase inhibition | Q57TT1 | TbPYK enzyme, Kinase-Glo Plus ATP luminescence, 45 min | Potency, µM (doses to about 76.8 µM), without a hit: at the highest dose activity, negative = inhibition, hits mostly inhibitors | 410,000 compounds, 0.12% hits | AID 624173; also: nearly all actives have a fitted effect of over 50% in size
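Luminescent Kinase-Glo Plus end-point after 45 min room-temperature reaction of T. brucei pyruvate kinase started with 130 uM ADP (final). Buffer TEA 50 mM pH 7.2 with KCl, MgCl2, BSA, Tween-20; titration-based qHTS with fitted concentration-effect curves.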
Sm TGR block = S. mansoni TGR enzyme inhibition; Potency, µM (doses to about 114 µM), without a hit: at the top dose activity change, negative = inhibition, most hits filed as inhibitors; Q962Y6; 360,000 compounds, 3% hits; purified TGR, DTNB reduction, TNB absorbance 405 nm; also: nearly all actives have a fitted effect of over 60% in size
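Kinetic colorimetric format: TGR-catalysed, NADPH-driven DTNB reduction monitored via TNB absorbance. Enzyme dispensed at 20 nM; compound exposure 15 min at room temperature before reaction start.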
RE007 growth inh = less growth of the S. pombe RE007 Vpr strain; 360,000 compounds, 0.21% hits; AID 651644; Potency, µM (doses to about 92.2 µM), without a hit: at the highest dose activity change, negative = less growth, most hits filed as inhibitors; S. pombe RE007 Vpr strain, BacTiter-Glo ATP luminescence, 24 h; active = well fitted falling curve with a large enough effect; inconclusive = small, poorly fitted or top-dose-only effect; inactive = no such curve, though single readings can be large or run the other way; also: nearly all actives have a fitted effect of over 50% in size
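Fission yeast strain RE007, carrying one chromosomally integrated HIV-1 vpr copy, was seeded at OD 0.01 in PMG+AL medium with 23 nL pinned compound. After 24 h at 30 °C and 99% humidity, viability was read by BacTiter-Glo luminescence.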
LmPK inhibitor = LmPK (Leishmania mexicana) enzyme inhibition | purified LmPK, Kinase-Glo ATP luminescence, 1 h | 290,000 compounds, 0.37% hits | Q27686 | Potency, µM (series often up to 57.5 µM), for the others: at the top dose activity change, negative = inhibition, hits mostly inhibitors | AID 1721
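ATP generated from ADP (0.1 mM) and PEP (0.5 mM) by 0.1 nM LmPK over 1 h at room temperature (pH 7.2 imidazole buffer) was detected by coupled luciferase luminescence. Values were normalized to uninhibited and no-enzyme wells.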
Giardia FBPA inh = inhibitors of Giardia lamblia fructose-1,6-bisphosphate aldolase | Potency, µM (series often up to 59.6 µM), inactives show at the highest dose activity, negative = inhibition, hits mostly inhibitors | purified Giardia FBPA | 290,000 compounds, 0.71% hits | A8B2U2; also: nearly all actives have a fitted effect of over 55% in size
Target sequence (A8B2U2 whole entry, looked up): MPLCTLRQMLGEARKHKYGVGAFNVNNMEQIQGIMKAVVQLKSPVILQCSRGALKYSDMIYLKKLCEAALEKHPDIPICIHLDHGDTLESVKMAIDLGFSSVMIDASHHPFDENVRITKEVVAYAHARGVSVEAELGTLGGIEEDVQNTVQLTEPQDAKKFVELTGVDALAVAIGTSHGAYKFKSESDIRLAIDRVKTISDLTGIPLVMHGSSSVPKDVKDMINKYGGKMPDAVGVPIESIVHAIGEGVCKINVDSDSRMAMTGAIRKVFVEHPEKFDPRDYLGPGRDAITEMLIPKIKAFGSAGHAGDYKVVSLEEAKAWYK
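40 nM FBPA preincubated 10 min at RT with compound (up to 57.5 uM final), then substrate plus GAPDH/TPI/NAD/arsenate coupling and diaphorase/resazurin added. Fluorescence read after 20 min at RT, 525/598 nm.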
* = called active by the depositor; [ ] = dose if it differs, or a comment. Unless noted, calls follow the shape of the dose curve; as a rule, active = well fitted curve in the direction sought with a large enough effect; inconclusive = small, poorly fitted or top-dose-only effect, or another doubt; inactive = no such curve, though single readings can be large; an effect the other way counts as inactive or inconclusive. % is scaled to controls: 0 for no effect and ±100 for the full control effect; potency is read from the fitted curve at half-maximal effect.

Results for CC(=O)NC(c1ccco1)c1cc(Cl)c2cccnc2c1O (configuration not stated) ?
Tb PYK inh: -2.6%; Sm TGR block: -20.5%

Results for CC(=O)[C@H]1[C@@H]2C(=O)N(c3cccc(Cl)c3)C(=O)[C@@H]2[C@H]2c3ccccc3C=CN21 ?
Tb PYK inh: -3.0%; Sm TGR block: 15.8µM*; RE007 growth inh: -14.0%; LmPK inhibitor: 7.5%; Giardia FBPA inh: inconclusive

How did COc1ccc(N(C(=O)c2ccncc2)S(=O)(=O)c2ccc(Cl)cc2)cc1 do in these assays?
Tb PYK inh: -1.7%; Sm TGR block: 20µM*; RE007 growth inh: -4.0%; LmPK inhibitor: -1.0%; Giardia FBPA inh: -0.8%

What do the screens show for `COc1ccc(OC)c(C2CC(=O)Nc3n[nH]c(-c4ccccc4)c32)c1` (configuration not stated)?
Tb PYK inh: -11.6%; Sm TGR block: 6.7%[57.1 µM]; RE007 growth inh: -0.9%; LmPK inhibitor: -14.3%; Giardia FBPA inh: 2.8%

Results for CCCOc1cccc(C2C(C(=O)c3ccc(C)o3)=C(O)C(=O)N2CCN2CCOCC2)c1 (configuration not stated) ?
Tb PYK inh: -8.0%; Sm TGR block: inconclusive; RE007 growth inh: -1.6%; LmPK inhibitor: 6.6%; Giardia FBPA inh: -0.1%

How did Cc1cccc(NCc2ccc(O)c3ncccc23)c1C do in these assays?
Tb PYK inh: -16.9%; Sm TGR block: 0.112µM*; RE007 growth inh: 4.7%; LmPK inhibitor: 20.8%; Giardia FBPA inh: 0.7%

What do the screens show for `O=C(Cn1ncc(Cl)c(Cl)c1=O)N1CCOCC1`?
Tb PYK inh: 0.6%; Sm TGR block: -29.0%; RE007 growth inh: 5.2%; LmPK inhibitor: 1.3%; Giardia FBPA inh: 3.5%

Results for O=C(CN1CCN(Cc2ccccc2)CC1)Nc1ccc(-n2cnnn2)cc1 ?
Tb PYK inh: 0.8%; Sm TGR block: 6.8%; RE007 growth inh: 0.9%; LmPK inhibitor: 0.9%; Giardia FBPA inh: -0.4%

How did Cc1cccc2cc(C(c3nnnn3CC3CCCO3)N3CCCc4ccccc43)c(=O)[nH]c12 (configuration not stated) do in these assays?
Tb PYK inh: 2.7%; Sm TGR block: -12.7%; RE007 growth inh: -1.2%; LmPK inhibitor: 0.7%; Giardia FBPA inh: -8.8%

What do the screens show for `CCOC(=O)c1cccc(NC(=O)CNC(=O)C2CCCCC2)c1`?
Tb PYK inh: 3.9%; Sm TGR block: 4.6%; RE007 growth inh: -8.0%; LmPK inhibitor: 0.8%; Giardia FBPA inh: 4.7%

Results for COc1ccc(C(=O)/C=C/Nc2cc(C)ccn2)cc1 ?
Tb PYK inh: -27.1%; Sm TGR block: 21.5%; RE007 growth inh: -12.8%; LmPK inhibitor: 12.6µM*; Giardia FBPA inh: -8.1%

How did COc1ccc2[nH]cc(CC(N)C(=O)O)c2c1 (configuration not stated) do in these assays?
Giardia FBPA inh: -16.4%

What do the screens show for `CS/C(=C/[N+](=O)[O-])Nc1cccc2c1C(C)CC2(C)C` (configuration not stated)?
Tb PYK inh: 3.0%; Sm TGR block: 12.6µM*; RE007 growth inh: 12.1%; LmPK inhibitor: -5.9%; Giardia FBPA inh: 8.1%

What do the screens show for `COc1cccc(-c2nc(CS(=O)CC(=O)NC3CCCCC3)c(C)o2)c1` (configuration not stated)?
Tb PYK inh: 3.6%; Sm TGR block: 17.8µM*; RE007 growth inh: 7.4%; LmPK inhibitor: -1.7%; Giardia FBPA inh: 4.1%

Results for CN(C)c1ccc(CC(=O)c2nc3ccccc3s2)cc1 ?
Tb PYK inh: -11.8%; Sm TGR block: 39.8µM*; RE007 growth inh: -11.6%; LmPK inhibitor: -4.1%; Giardia FBPA inh: -4.6%

Results for O=C(NCc1ccco1)C1Cc2ccccc2CN1C(=O)c1ccco1 (configuration not stated) ?
Tb PYK inh: -3.3%; Sm TGR block: inconclusive; RE007 growth inh: -10.4%; LmPK inhibitor: 4.1%; Giardia FBPA inh: -1.5%

What do the screens show for `O=c1c(N2CCN(c3ccc(F)cc3)CC2)csc2ccc(F)cc12`?
Tb PYK inh: 1.1%; Sm TGR block: -3.9%

What do the screens show for `CC(=O)Nc1ccc(N=Cc2c(O)n(Cc3ccco3)c(=O)[nH]c2=O)cc1`?
Tb PYK inh: -5.2%; Sm TGR block: 25.1µM*; RE007 growth inh: -9.3%; LmPK inhibitor: 4.1%; Giardia FBPA inh: -8.8%
